Data: PubChem BioAssay AID720518 (National Center for Advancing Translational Sciences (NCATS), 2013)
Inconclusive results are not listed. Calls of active or inactive are those of the source. Calls follow the shape of the full dose curve.

Assay: qHTS for Inhibitors of Cell Surface uPA Generation: Wild-type Protective Antigen (WT-PrAg) Counterscreen for Cherry-picked Compounds; as to activity (protection): 0% is about no effect
Settings: cells, WT protective antigen toxicity counterscreen; series mostly up to 115 µM; activity (protection): at the top concentration
Potency is read from the fitted curve at half-maximal effect.

Row | Compound | activity (protection) | Potency
1 | O=C(O)c1cc(N=Nc2c(O)[nH]c3ccc([N+](=O)[O-])cc23)ccc1Cl | -1.2% (inactive) | 
2 | CCCCCN(C(=O)CCC(=O)OCCOc1cccc(Cl)c1)c1c(N)n(CCCC)c(=O)[nH]c1=O | -0.186% (inactive) | 
3 | CCOCCCn1c(SCC(=O)Nc2cc(OC)ccc2OC)nc2ccccc2c1=O | -2.4% (inactive) | 
4 | CCc1nccn1CCC(=O)N1CCc2c([nH]c3ccccc23)C1CC(C)C (stereo not given) | -0.387% (inactive) | 
5 | CC1(C)CC(CCC(=O)NC(=S)Nc2ccccc2Cl)C(=O)O1 (stereo not given) | -1.58% (inactive) | 
6 | CCCCN(CC)CCNC(=O)c1cc2cc3ccc(Cl)cc3nc2o1 | -2% (inactive) | 
7 | O=C(C1CCN(c2nnc(N3CCCC3=O)s2)CC1)N1CCN(c2cccc(C(F)(F)F)c2)CC1 | -1.97% (inactive) | 
8 | COc1ccc(OC)c(NC(=O)C2CCCN2C(=O)C2CCC(C)CC2)c1 (stereo not given) | 0.0243% (inactive) | 
9 | CCOc1ccc(C(=O)NCC(=O)N2CCN(C/C=C/c3ccccc3)CC2)cc1OCC | -0.61% (inactive) | 
10 | CCCCN(CC(=O)Nc1cccc(S(=O)(=O)N2CCCC2)c1)Cc1nc2ccccc2c(=O)[nH]1 | -2.42% (inactive) | 
11 | O=C(CSc1ccc(Cl)cc1)Nc1ccc(C2SCCS2)cc1 | 1.42% (inactive) | 
12 | CCCN1CCN(CC(=O)Nc2nncs2)CC1 | 2.48% (inactive) | 
13 | O=c1[nH]c2c(s1)C(c1ccc(O)cc1)C1C3CCC(C3)C1S2 (stereo not given) | 4.5% (inactive) | 
14 | COc1ccc(C(=O)N[C@H](C(=O)NCc2cccs2)C(C)C)cc1 | -0.821% (inactive) | 
15 | Cc1cc(/C=N/NC(=O)c2ccccc2F)c(C)n1-c1ccccc1 | -0.8% (inactive) | 
16 | O=C(CN1C(=O)CSCC1=O)NCc1ccc(F)cc1 | 0.538% (inactive) | 
17 | CCOC(=O)c1cc(-c2ccccc2C)n(CC2CC(c3ccc(OC)cc3)=NO2)n1 (stereo not given) | -2.18% (inactive) | 
18 | COc1ccc(-c2cccc(-c3cc(=O)oc4cc(OC)c(OC)c(OC)c34)c2)cc1 | -1.14% (inactive) | 
19 | O=C(Cc1ccc(Cl)cc1)c1c[nH]c(C(=O)NCCCn2ccnc2)c1 | 1.41% (inactive) | 
20 | COc1cc(/C=C(/C#N)C(=O)Nc2ccccc2)ccc1OCc1ccc(C(=O)O)cc1 | 0.55% (inactive) | 

Row | Compound | activity (protection) | Potency
21 | O=C(CN1CCCC1)Nc1cccc(Cl)c1Cl | 1.89% (inactive) | 
22 | Cc1[nH]c(=O)[nH]c(=O)c1S(=O)(=O)N1CCCc2ccccc21 | -1.05% (inactive) | 
23 | CCc1cc(CC)c(/C=N/NC(N)=O)c(CC)c1 | -1.8% (inactive) | 
24 | CCN(CC)C(=O)Cn1cc(/C=C(\C#N)C(=O)NC2CC2)c2ccccc21 | 2.13% (inactive) | 
25 | CCC(C)C1NC(=O)C2CCCN2C(=O)C(CC(C)C)OC(=O)CCNC(=O)C(C)N(C)C(=O)C(C(C)C)N(C)C1=O (stereo not given) |  | 3.69 µM (active)
26 | O=[N+]([O-])c1ccccc1C=NNC(=S)NN=Cc1ccccc1[N+](=O)[O-] | -1.76% (inactive) | 
27 | NC(=O)c1ccccc1NC(=O)CC12CC3CC(CC(C3)C1)C2 | -1.39% (inactive) | 
28 | CC1(C)CC(=O)C=C(c2ccc3ccccc3c2)C1 | 0.346% (inactive) | 
29 | CN(CCC#N)C(=S)Nc1ccc(Oc2ccccc2)cc1 | -0.411% (inactive) | 
30 | CCNC(=S)NNC(=O)C(c1ccccc1)c1ccccc1 | 0.86% (inactive) | 
31 | COc1ccc(C(=O)NC(=S)Nc2ccc(NC(=O)c3ccco3)cc2)cc1[N+](=O)[O-] | -0.262% (inactive) | 
32 | CC1C2=C(CC(C)(C)CC2=O)NC2=C1C(=O)CC(C)(C)C2 | -0.457% (inactive) | 
33 | COC(=O)Cc1c(C)c2ccc(OCC(=O)N3CCCC(C)C3)c(C)c2oc1=O (stereo not given) | -1.64% (inactive) | 
34 | C=CCN1C=C2C(=O)C(C)(OC(=O)c3cnc4ccccc4n3)C(=O)C=C2C=C1/C=C/COC (stereo not given) | -0.821% (inactive) | 
35 | O=C(Nc1ccc(N2CCOCC2)cc1)c1ccc(Cl)c(S(=O)(=O)N2CCCC2)c1 | -0.904% (inactive) | 
36 | CCn1c(=O)cc(C(=O)OC)sc1=Nc1ccc(F)c(F)c1 | -2.26% (inactive) | 
37 | CCN(CC)CCCNC(=O)c1cn(C)c(=O)c2c1c1ccccc1n2C | 4.64% (inactive) | 
38 | O=C(COc1cc2oc(=O)cc(-c3ccccc3)c2cc1Cl)NC(Cc1c[nH]c2ccc(O)cc12)C(=O)O (stereo not given) | 0.799% (inactive) | 
39 | CC(C)c1ccc(NC(=O)COc2ccc(S(=O)(=O)N3CCOCC3)cc2)cc1 | 0.0707% (inactive) | 
40 | CCCc1nc2c(=O)n(C)c(=O)[nH]c2n1CCC | 0.862% (inactive) | 
